Laboratory results taken from PubChem BioAssay AID624304 (Sanford-Burnham Center for Chemical Genomics, 2012).
Hit rate of the full screen: of about 360,000 compounds, about 1,800 (0.5%) were called active.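 The calls were made as follows: active = interference check ratio from 0.5 to 1.5 plus GFP to RFP signal ratio inhibition reaching or exceeding a fixed threshold (cut at about 30% in these data, passing the limit was not always enough); inactive = the rest.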 The entries come from a sample that favours actives as a whole.

experiment: suppressors of acrylamide-induced Pgst-4::GFP reporter in worms, primary screen, SKN-1 inhibitor project, whole organism, uHTS, GFP/RFP fluorescence ratio, strain VP596 (AID 624304); conditions: C. elegans VP596 Pgst-4::GFP/RFP ratio, 24 h, at 21.8 µM, hits give high values

Row | Compound | inhibition
1 | CN(C)C(=O)Oc1ccc(NC(=O)N2CCOCC2)cc1 | 12% (inactive)
2 | Cc1ccc(P(=S)(c2ccc(C)o2)N2CCOCC2)o1 | 36.8% (active)
3 | CC1CCCN1CCC(C(N)=O)(c1ccccc1)c1ccccc1 (stereo not given) | -0.187% (inactive)
4 | CC[N+]1(C)CCCC(OC(=O)C(O)(c2ccccc2)c2ccccc2)C1 (stereo not given) | -6.17% (inactive)
5 | CN(C)CC1Oc2ccccc2OC1(O)c1ccccc1 (stereo not given) | -1.82% (inactive)
